{"source": "the supplement of paper PMC6555819", "data": [{"test_system": "PPARg homodimer (NR concentration 180 nM)", "assay": "PBM binding z-score (relative to random genomic background probes); higher = stronger binding; sequences stand for … in GC…GCGATTGACAGCGTAGAATGAAGG", "method_in_brief": "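Each nuclear receptor dimer, without ligand, was incubated for 1 h on custom Agilent 4×180K protein-binding microarrays. Binding was detected with antibodies against each partner (one per run), and scanned fluorescence was regression-normalized. The binding z-scores are referenced to random human genomic background probes.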", "values": [{"sequence": "CGATCTAGGTCACCAGGACAGTGAAGAGGTTGGA", "PBM binding z-score": 1.88}, {"sequence": "CGAACTAGATCACCAGGACAGTGAAGAGGTTGGA", "PBM binding z-score": 0.192}, {"sequence": "CGAACTAGGTCACCTGGACAGTGAAGAGGTTGGA", "PBM binding z-score": 1.42}, {"sequence": "ATATGTAGGTTAGGGTCTTTCAGAAAGTAGGGAA", "PBM binding z-score": 2.25}, {"sequence": "CGAACTAGGTCAAAGGACAGTGGAAGGCGACGTA", "PBM binding z-score": 1.21}, {"sequence": "CGAACTAGGTCACCAGGACAGTGCAGAGGTTGGA", "PBM binding z-score": 2.02}, {"sequence": "CGAACTAGGTCAAAGGACAGTGATAGGCGACGTA", "PBM binding z-score": 1.45}, {"sequence": "ATATGTAGGTTAGTGTCATTCAGAAAGTAGGGAA", "PBM binding z-score": 1.86}, {"sequence": "CGTACTAGGTCACCAGGACAGTGAAGAGGTTGGA", "PBM binding z-score": 3.11}, {"sequence": "ATATGTAGGTTAGGCTCATTCAGAAAGTAGGGAA", "PBM binding z-score": 0.501}, {"sequence": "ATATGCAGGTTAGGGTCATTCAGAAAGTAGGGAA", "PBM binding z-score": 2.85}, {"sequence": "CGAACTAGGTCACCAGGAGAGTGAAGAGGTTGGA", "PBM binding z-score": 2.38}, {"sequence": "CGAACTAGGTCAAATGACAGTGAAAGGCGACGTA", "PBM binding z-score": 2.37}, {"sequence": "CGAACTAGGTCAAAGGACAGTGACAGGCGACGTA", "PBM binding z-score": 1.78}, {"sequence": "ATAAGTAGGTTAGGGTCATTCAGAAAGTAGGGAA", "PBM binding z-score": 3.79}, {"sequence": "CGAACTAGGTCACCAGGACAGTAAAGAGGTTGGA", "PBM binding z-score": 2.63}, {"sequence": "ATATGTAGGTGAGGGTCATTCAGAAAGTAGGGAA", "PBM binding z-score": 2.51}, {"sequence": "CGAACTAGGTCAGCAGGACAGTGAAGAGGTTGGA", "PBM binding z-score": 0.528}, {"sequence": "CGAACTAGGTCAAAGGACAATGAAAGGCGACGTA", "PBM binding z-score": 1.69}, {"sequence": "CGATCTAGGTCAAAGGACAGTGAAAGGCGACGTA", "PBM binding z-score": 2.2}, {"sequence": "ATATGTAGGTTAGAGTCATTCAGAAAGTAGGGAA", "PBM binding z-score": 1.2}, {"sequence": "CGAACTAGGTCACCAGGACAGTGAAGAGGTTGGA", "PBM binding z-score": 2.24}, {"sequence": "ATATGTAGGCTAGGGTCATTCAGAAAGTAGGGAA", "PBM binding z-score": 1.74}, {"sequence": "CGAACTTGGTCACCAGGACAGTGAAGAGGTTGGA", "PBM binding z-score": 0.157}, {"sequence": "ATATGTAGGTTAGGGGCATTCAGAAAGTAGGGAA", "PBM binding z-score": 2.07}, {"sequence": "ATATGTAGGTTAGGGTCATTAAGAAAGTAGGGAA", "PBM binding z-score": 3.28}, {"sequence": "ATATGTAGGTTTGGGTCATTCAGAAAGTAGGGAA", "PBM binding z-score": 2.99}, {"sequence": "ATATGTAAGTTAGGGTCATTCAGAAAGTAGGGAA", "PBM binding z-score": 2.2}, {"sequence": "ATATGAAGGTTAGGGTCATTCAGAAAGTAGGGAA", "PBM binding z-score": 3.99}, {"sequence": "CGAACTAGGTCAATGGACAGTGAAAGGCGACGTA", "PBM binding z-score": 2.53}, {"sequence": "CGAACTAGGTAACCAGGACAGTGAAGAGGTTGGA", "PBM binding z-score": 0.22}, {"sequence": "ATATGGAGGTTAGGGTCATTCAGAAAGTAGGGAA", "PBM binding z-score": 2.92}, {"sequence": "CGAACTAGGTCACCAGGGCAGTGAAGAGGTTGGA", "PBM binding z-score": 1.95}, {"sequence": "CGAACTAGGTCACCAGGACATTGAAGAGGTTGGA", "PBM binding z-score": 1.53}, {"sequence": "CGAACTAGGTCAAAGGACAGCGAAAGGCGACGTA", "PBM binding z-score": 1.59}, {"sequence": "CGAACTAGGCCACCAGGACAGTGAAGAGGTTGGA", "PBM binding z-score": -0.263}, {"sequence": "CGAACTAGGGCACCAGGACAGTGAAGAGGTTGGA", "PBM binding z-score": 0.184}, {"sequence": "CCAACTAGGTCACCAGGACAGTGAAGAGGTTGGA", "PBM binding z-score": 2.72}, {"sequence": "CGAACTAGGTCAAAGTACAGTGAAAGGCGACGTA", "PBM binding z-score": 1.65}]}]}
